For 8 compounds, growth results are on record in PubChem BioAssay (NCI).

Among the test systems are HCT-15 colon; HT29 colon; SNB-75 CNS; SNB-19 CNS; U251 CNS; PC-3 prostate; SK-MEL-5 melanoma; UACC-62 melanoma; LOX IMVI melanoma; SK-MEL-28 melanoma; SK-MEL-2 melanoma; SN12C renal; UO-31 renal; TK-10 renal; ACHN renal; CAKI-1 renal; A498 renal; MOLT-4 leukemia; CCRF-CEM leukemia.
Experiment in all cases: NCI-60 one-dose screen, 48 h (100 = growth as untreated, 0 = no growth, -100 = all killed)
What all share (conditions): 10 µM unless noted

Compounds without any hit were thinned out: in the full panel of roughly 83,000, 20% have a hit.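 Each cell line was grown in a 96-well plate and treated with one concentration of compound for 48 hours. Values below 10 were considered active.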 A number with no mark means an inactive call. Calls of active or inactive are those of the source.

With `COc1cc2c(cc1OC)C(CC1(O)CCCCC1)N(S(=O)(=O)c1ccc(C)cc1)CC2` (configuration not stated), the growth with HCT-15 colon was 22.7% [100 µM]; with HT29 colon it was 21.1% [100 µM]; with SNB-75 CNS, 40.8% [100 µM]; in the assay with SNB-19 CNS it was 48.9% [100 µM]; in the assay with U251 CNS it was 34.1% [100 µM]; in the assay on PC-3 prostate, 2.56% [100 µM] (active). Besides, the growth was 18.7% [100 µM] in the assay with SK-MEL-5 melanoma; 27.4% [100 µM] with UACC-62 melanoma; 29.3% [100 µM] with LOX IMVI melanoma; 55% [100 µM] in the assay on SK-MEL-28 melanoma; 6.69% [100 µM] (active) in the assay on SK-MEL-2 melanoma; 42.3% [100 µM] with SN12C renal. Moreover, the growth in the assay with UO-31 renal was 25.8% [100 µM]; in the assay on TK-10 renal it was 40.9% [100 µM]; in the assay with ACHN renal, 18.5% [100 µM]; with CAKI-1 renal it was 22% [100 µM]; in the assay with A498 renal, 0.608% [100 µM] (active); in the assay on MOLT-4 leukemia, 3.12% [100 µM] (active).
Take `O=C1c2cccc3c([N+](=O)[O-])ccc(c23)C(=O)N1CCCCl`: the growth in the assay on HCT-15 colon was -82.6% [100 µM] (active); in the assay with HT29 colon it was -63.2% [100 µM] (active); in the assay on SNB-75 CNS it was -98.6% [100 µM] (active); in the assay on SNB-19 CNS it was -97.8% [100 µM] (active); with U251 CNS, -97.4% [100 µM] (active); in the assay with PC-3 prostate, -90.8% [100 µM] (active). In addition, the growth was -95.6% [100 µM] (active) with SK-MEL-5 melanoma; -96.3% [100 µM] (active) in the assay with UACC-62 melanoma; -85.5% [100 µM] (active) with LOX IMVI melanoma; -97.3% [100 µM] (active) with SK-MEL-28 melanoma; -94.9% [100 µM] (active) in the assay on SK-MEL-2 melanoma; -93.1% [100 µM] (active) in the assay on SN12C renal. For the same compound, the growth in the assay on UO-31 renal was -86.6% [100 µM] (active); in the assay with TK-10 renal, -50.2% [100 µM] (active); with ACHN renal, -96.1% [100 µM] (active); in the assay on A498 renal, -92.4% [100 µM] (active); in the assay with MOLT-4 leukemia it was -11.3% [100 µM] (active).
`CSc1nc(-c2ccc(O)cc2O)c2c(=O)[nH]c(Nc3ccc(S(=O)(=O)Nc4nc(C)cc(C)n4)cc3)nc2n1`: the growth in the assay on HCT-15 colon is 104%; in the assay with HT29 colon, 113%; in the assay with SNB-75 CNS, 73.1%; in the assay on SNB-19 CNS it was 96.1%; with U251 CNS it was 100%; in the assay with PC-3 prostate it was 88%. Also, the growth in the assay with SK-MEL-5 melanoma was 109%; in the assay with UACC-62 melanoma, 92.7%; with LOX IMVI melanoma it was 99%; in the assay on SK-MEL-28 melanoma, 97.8%; with SK-MEL-2 melanoma, 81.2%; in the assay with SN12C renal it was 107%. Besides, the growth was 112% with UO-31 renal; 123% in the assay on TK-10 renal; 93.3% with ACHN renal; 1120% with CAKI-1 renal; 113% in the assay with A498 renal; 103% with CCRF-CEM leukemia. The growth in the assay on MOLT-4 leukemia was 104%.
On to `O=C1NC(=S)S/C1=C\c1cc(Br)ccc1O`, for which the growth in the assay with HCT-15 colon is 97.8%; in the assay on HT29 colon, 119%; with SNB-75 CNS it was 97.8%; with SNB-19 CNS it was 107%; in the assay with U251 CNS, 99.9%; in the assay with PC-3 prostate it was 104%. In addition, the growth in the assay with SK-MEL-5 melanoma is 92.6%; with UACC-62 melanoma it was 84.8%; in the assay with LOX IMVI melanoma it was 100%; in the assay on SK-MEL-28 melanoma it was 111%; with SK-MEL-2 melanoma it was 100%; in the assay on SN12C renal, 102%. The growth in the assay on UO-31 renal was 67.6%; in the assay with TK-10 renal, 107%; in the assay with ACHN renal, 93.5%; in the assay with CAKI-1 renal, 99.5%; with A498 renal it was 76%; in the assay with CCRF-CEM leukemia, 79.2%. Further, the growth in the assay with MOLT-4 leukemia was 107%.
As to `CCCCCc1c(C)[nH]c(/C=C2\N=C(c3ccc[nH]3)C=C2OCc2ccccc2)c1C`, the growth with HCT-15 colon is -60% [100 µM] (active); in the assay on HT29 colon, -80.9% [100 µM] (active); in the assay on SNB-75 CNS it was -78.1% [100 µM] (active); in the assay with SNB-19 CNS, -92.8% [100 µM] (active); in the assay on U251 CNS, -93.7% [100 µM] (active); in the assay on PC-3 prostate, -69.5% [100 µM] (active). The growth with SK-MEL-5 melanoma was -66.9% [100 µM] (active); in the assay on UACC-62 melanoma, -92.7% [100 µM] (active); with LOX IMVI melanoma, -62.6% [100 µM] (active); with SK-MEL-28 melanoma, -89.8% [100 µM] (active); in the assay with SK-MEL-2 melanoma, -75% [100 µM] (active); in the assay on SN12C renal it was -77% [100 µM] (active). Also, the growth was -93.6% [100 µM] (active) in the assay with UO-31 renal; -81.3% [100 µM] (active) with TK-10 renal; -91.5% [100 µM] (active) in the assay on ACHN renal; -74.4% [100 µM] (active) with CAKI-1 renal; -79.2% [100 µM] (active) in the assay on A498 renal; -57.8% [100 µM] (active) in the assay with MOLT-4 leukemia.
Turning to `COc1cc(/C=N/NC(=O)c2ccc(C(F)(F)F)nc2Nc2cc(Cl)ccc2C)cc(OC)c1OC`, the growth was 104% in the assay with HCT-15 colon; 127% in the assay with HT29 colon; 96% with SNB-75 CNS; 75.4% in the assay on SNB-19 CNS; 87.4% in the assay on U251 CNS; 66.8% with PC-3 prostate. Also, the growth was 102% with SK-MEL-5 melanoma; 85% in the assay with UACC-62 melanoma; 102% in the assay with LOX IMVI melanoma; 99.5% in the assay on SK-MEL-28 melanoma; 88.8% with SK-MEL-2 melanoma; 93.9% in the assay on SN12C renal. For the same compound, the growth in the assay on UO-31 renal was 103%; with TK-10 renal, 119%; in the assay on ACHN renal it was 104%; with CAKI-1 renal it was 77.5%; in the assay with A498 renal, 100%; with CCRF-CEM leukemia, 51.5%. Also, in the assay with MOLT-4 leukemia, the growth is 61.8%.
Turning to `CCCCCCCC[Si](OCC)(OCC)OCC`, the growth in the assay on HCT-15 colon is 107%; with HT29 colon, 103%; in the assay with SNB-75 CNS, 85.2%; in the assay with SNB-19 CNS it was 100%; in the assay on U251 CNS it was 98.9%; in the assay with PC-3 prostate, 91.5%. The growth with SK-MEL-5 melanoma is 111%; in the assay with UACC-62 melanoma, 104%; in the assay with LOX IMVI melanoma, 103%; in the assay with SK-MEL-28 melanoma, 104%; with SK-MEL-2 melanoma, 102%; in the assay with SN12C renal, 106%. The growth was 81.1% in the assay with UO-31 renal; 90.8% in the assay with TK-10 renal; 98.2% in the assay with ACHN renal; 54.9% with CAKI-1 renal; 105% in the assay with A498 renal; 95.7% in the assay on MOLT-4 leukemia.
On to `COc1ccc(C2=NN(C(N)=S)C(c3ccc4c(c3)OCO4)C2)cc1` (configuration not stated), for which the growth in the assay with HCT-15 colon is 23.2%; in the assay with HT29 colon it was 7.46% (active); with SNB-75 CNS, 26.5%; in the assay on SNB-19 CNS, 46.9%; in the assay on U251 CNS it was 21.6%; in the assay on PC-3 prostate it was 33.3%. Moreover, the growth is 41.5% in the assay with SK-MEL-5 melanoma; 43.6% in the assay on UACC-62 melanoma; -18.2% (active) in the assay with LOX IMVI melanoma; 75.4% with SK-MEL-28 melanoma; 47% in the assay on SK-MEL-2 melanoma; 31% in the assay on SN12C renal. In addition, the growth in the assay on UO-31 renal was -7.08% (active); with TK-10 renal, 50.2%; in the assay with ACHN renal it was 22%; in the assay with CAKI-1 renal, 6.32% (active); in the assay with A498 renal it was 49.2%; with CCRF-CEM leukemia it was 5.49% (active). Also, the growth in the assay with MOLT-4 leukemia was 13.8%.
